PubChem BioAssay AID1259240 (Keith Lab, Institute of Cancer Science, University of …, 2017)
Unmarked numbers belong to inactive results. The source made the active and inactive calls. Rule as the data show it: active = fold change mostly below about -2 (no sharp cut-off); inactive = mostly above about -1.8.

Assay: TERT promoter activity modulators, primary screen, cell-based, luciferase reporter, human (AID 1259240)
Conditions: A2780 TERT promoter luciferase reporter, 16 h; at 20 µM, fold versus average of vehicle-only wells

Row | Structure (SMILES) | fold change | outcome
1 | CCC(=O)OCCNc1cc(N2CCCC2)c2noc3c2c1C(=O)c1ccccc1-3 | 2.08 (active) | 
2 | Cc1cccc(NC(=O)C2CCCN(S(=O)(=O)c3cnc[nH]3)C2)n1 (centres undefined) | -2.48 (active) | 
3 | CCCCN1C(=O)C(O)(CC(=O)c2cccs2)c2ccccc21 (centres undefined) | -1.63 | 
4 | CC(C)C(NS(=O)(=O)c1ccc2c(c1)oc(=O)n2C)C(=O)NCc1cccs1 (centres undefined) | -1.35 | 
5 | CCOC(=O)N1CCN(c2c(N(CC)CCN(C)C)c(=O)c2=O)CC1 | -1.33 | 
6 | CC(=O)Oc1ccc(/C=c2\sc3nc(-c4ccco4)nn3c2=O)cc1 | -1.31 | 
7 | Cc1ccc(C2C3=C(CC(C)(C)CC3=O)Nc3ncnn32)cc1 (centres undefined) |  | inactive
8 | COc1ccc2c(c1)OC13CCCCC1C2C(C(=O)c1ccccc1)C(=O)N3 (centres undefined) | -2.84 (active) | 
9 | Cc1ccc(S(=O)(=O)N2N=C(c3ccc(NS(C)(=O)=O)cc3)CC2c2ccco2)cc1 (centres undefined) | -1.45 | 
